Measurements published in PubChem BioAssay (NCATS).
Records with an inconclusive call do not appear. Calls of active or inactive are those of the source. Calls come from the whole dose curve; tested in HEK293 reporter line.

assay: qHTS for Inhibitors of the Functional Ribonucleoprotein Complex (vRNP) of Lassa (LASV) Arenavirus: Viability assay - alamar blue signal for LASV Primary Screen (AID 1347083); settings: cell viability, alamar blue fluorescence (LASV minigenome counter-screen); series mostly up to 57.5 µM; activity change, negative = reduced viability: at the top concentration; note: nearly all actives have a fitted effect of over 80% in size
% is set by controls: 0 for no effect and ±100 for the full control effect.

Structure (SMILES) | activity change, negative = reduced viability | Potency
CCOc1ccc(NC(C)=O)cc1 | 5.78% (inactive) | –
CNc1c2c(nn1C)CCCC2 | 7.48% (inactive) | –
C/C(=C(\CCOP(=O)(O)O)SC(=O)c1ccccc1)N(C=O)Cc1cnc(C)nc1N | 7.22% [at 5.82 µM] (inactive) | –
Cn1cnc2c1c(=O)[nH]c(=O)n2C | – | inactive
O=C1NCN(c2ccccc2)C12CCN(CCCC(c1ccc(F)cc1)c1ccc(F)cc1)CC2 | 1.75% (inactive) | –
C[N+]12CCC(CC1)C(OC(=O)C(O)(c1ccccc1)c1ccccc1)C2 (stereo not given) | 1.96% (inactive) | –
CCCC(=O)O[C@]1(C(=O)CC)CC[C@H]2[C@@H]3CCC4=CC(=O)CC[C@]4(C)[C@H]3[C@@H](O)C[C@@]21C | 0.116% (inactive) | –
CC1(c2ccccc2)OC(C(=O)O)=CC1=O (stereo not given) | -1.07% (inactive) | –
CN(C(=O)CCCOc1ccc2[nH]c(=O)ccc2c1)C1CCCCC1 | – | inactive
CCN(CC)CCOc1ccc(Cc2ccccc2)cc1 | 19.7% (inactive) | –
O=C(CCCN1CC=C(n2c(=O)[nH]c3ccccc32)CC1)c1ccc(F)cc1 | -91.7% (inactive) | –
Clc1ccc2c(c1)CCc1cccnc1C2=C1CCNCC1 | -135% (inactive) | –
CNC(=O)c1c(I)c(NC(=O)CCCCC(=O)Nc2c(I)c(C(=O)O)c(I)c(C(=O)NC)c2I)c(I)c(C(=O)O)c1I | 9.38% (inactive) | –
O=S1(=O)OC(c2ccc(O)cc2)(c2ccc(O)cc2)c2ccccc21 | 0.0528% (inactive) | –
COc1cc(NS(=O)(=O)c2ccc(N)cc2)nc(OC)n1 | – | inactive
